Experiment [1] is described as follows: CCTE_Mundy_HCI_iCellGluta_NOG_NeuriteLength: CCTE's Neurite Outgrowth Assay in iCellGluta cells for Neurite Length, Mundy Lab (AID 2284318). The method, boiled down: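 Automated high-content imaging of betaIII-tubulin (Alexa Fluor-488) and Hoechst-stained cells gave neurite length, normalized to the DMSO baseline.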
Experiment [2] can be described thus: TAMU_PeakParms_SingleDonor1434_Asystole: Texas A&M University (TAMU) 1.5-hr Human Induced Pluripotent Stem Cell (iPSC)-derived Cardiomyocytes Calcium (Ca+2) Flux Assay for Cardiotoxicity: Asystole (quiescence of beating) (AID 2284328). The method, boiled down:
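Average Ca2+-flux peak frequency (beats/s) was recorded in single-donor iPSC-derived cardiomyocytes after 90 min exposure (0.2–100 uM final, 0.5% DMSO). Asystole POD set as EC95 against DMSO, no preprocessing.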

Experiment [3] is described as follows: IUF_NPC1_cytotoxicity_72hr: Cytotoxicity Assessment at 72 hours in the Leibniz Research Institute for Environmental Medicine (IUF) Neural Progenitor Cell Proliferation Assay (NPC1) (AID 2284332).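 Further: rising LDH signal means more cytotoxicity.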 In outline:
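Single human fetal cortex neural progenitor spheres (GW 16-19, 0.25-0.35 mm) in EGF/FGF proliferation medium were exposed to compound for 72 h at 37C without renewal. Medium LDH release was read as resorufin fluorescence and fitted as gain-of-signal.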

Experiment [4] is described as follows: CCTE_Mundy_HCI_iCellGluta_NOG_NeuronCount: CCTE's Neurite Outgrowth Assay in iCellGluta cells for Neuron Count, Mundy Lab (AID 2284340).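 Further: cells fixed about 48 h after compound addition.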 In outline:
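Neuron count read by automated high-content imaging of Hoechst 33342 and betaIII-tubulin/Alexa Fluor-488 labelling in human iPSC glutamatergic neurons. Activity fitted relative to DMSO.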

Experiment [5] can be described thus: CCTE_Mundy_HCI_iCellGluta_NOG_NeuriteCount: CCTE's Neurite Outgrowth Assay in iCellGluta cells for Neurite Count, Mundy Lab (AID 2284342).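 Further: chemical exposure about 48 hours starting 2 hours after plating.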
For a further experiment, the system named is IYD (gene 389434). Put plainly: CCTE_GLTED_hIYD: CCTE's human Iodotyrosine Deiodinase (xIYD) Inhibition Assay, Great Lakes Toxicology and Ecology Division (GLTED) Lab (AID 2284317).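 Further: cell-free human IYD enzyme made in baculovirus insect cells; iodide freed from monoiodotyrosine measured by cerium arsenite color change at 420 nm.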 In outline: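 Human IYD expressed in a baculovirus-insect cell system was incubated 3 h with monoiodotyrosine and test chemical. Released iodide, separated on Dowex columns, was quantified by the Sandell-Kolthoff reaction at 420 nm; plates were normalized to MNT and DMSO/NaOH controls.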

Experiment [6] can be described thus: CCTE_Deisenroth_5AR_NBTE_donor: CCTE's 5alpha-reductase NanoBRET Target Engagement Assay […], Deisenroth Lab (AID 2284319; active means hit-call score of the fitted dose curve at least 0.9, where 1 is the maximum; inactive means score below 0.9). To be noted: actives raise or lower the signal. The method, boiled down:
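Donor NanoLuc luminescence at 460-20 nm is the read-out, serving artifact detection. Transiently expressed SRD5A2-NanoLuc in HEK293T; 5 h total chemical exposure, testosterone tracer added for the final 2 h; fitting bidirectional relative to DMSO baseline.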

Experiment [7] is described as follows: CCTE_Deisenroth_5AR_NBTE_acceptor: CCTE's 5alpha-reductase NanoBRET Target Engagement Assay - Autofluorescence Screen, Deisenroth Lab (AID 2284321; active means hit-call score of the fitted dose curve at least 0.9, where 1 is the maximum; inactive means score below 0.9;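 further: compound fluorescence in the acceptor channel under 460 nm excitation flags autofluorescence artifacts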). To be noted: actives raise or lower the signal. The method, boiled down:
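Using three independent plate-reader runs, nominal 100 uM chemicals were checked for intrinsic fluorescence (ex 460 nm). DMSO defined the baseline for bidirectional fitting.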

In the next experiment the test system is SRD5A2 (gene 6716). Put plainly: CCTE_Deisenroth_5AR_NBTE_ratio: CCTE's 5alpha-reductase NanoBRET Target Engagement Assay - Ratio, Deisenroth Lab (AID 2284322; active means hit-call score of the fitted dose curve at least 0.9, where 1 is the maximum; inactive means score below 0.9). To be noted: actives raise or lower the signal. The method, boiled down: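 Reverse-transfect HEK293T with pNLF1-C-SRD5A2, express 20 h. Pre-incubate cells with chemical 3 h (8-point series, 10 nM - 29.9 uM, duplicate). Add testosterone tracer, 2 h more. Add substrate/inhibitor, read donor and acceptor emission.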

Experiment [8] can be described thus: VALA_TUBIPS_Antagonist_TubuleLength: VALA Sciences human iPS-derived Endothelial Tubule Formation (TUBIPS) Antagonist Assay (AID 2284313). In outline: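 Cells grown 3 days with 10 ng/ml VEGF, then exposed to compounds in VEGF medium for another 3 days. After fixation, nuclear stain and CD31 immunofluorescence imaging gave mean total tubule length against 0.1% DMSO; suramin (100 uM) inhibition control.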

A short description of experiment [9]: VALA_MIGHUV2_Bcatenin: VALA Sciences human Umbilical Vein Endothelial Cell Migration (MIGHUV) Assay, Nuclear Translocation of beta-Catenin after Recovery (AID 2284315). In outline: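 HUVEC (4000 cells/well) scratch-wounded, dosed within 30 min over 6 concentrations in triplicate, recovered 24 h. After fixation, Hoechst and anti-beta-catenin immunofluorescence imaged for nuclear CTNB. Gain of signal versus 0.1% DMSO.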

Experiment [10] in a line: VALA_TUBHUV_Antagonist_TubuleLength: VALA Sciences human Umbilical Vein Endothelial Tubule Formation (TUBHUV) Antagonism Assay (AID 2284325). The method, boiled down:
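HUVEC–HDF co-culture (1:3) pre-grown 3 days with 10 ng/ml VEGF, then 3 days with compound plus VEGF. Fixed, nuclear and CD31 stained; total tubule length by imaging versus 0.1% DMSO; suramin 100 uM positive control.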

Experiment [11] in a line: VALA_MIGHUV1_ScratchOnly_WoundArea: VALA Sciences human Umbilical Vein Endothelial Cell Migration (MIGHUV) Assay, Area of Scratch Wound Inhibited Recovery (AID 2284336). The method, boiled down:
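HUVEC monolayers (9000 cells/well) were scratched after 24 h, dosed within 30 min (six concentrations, triplicate, 0.1% DMSO), allowed 24 h recovery, then fixed. Hoechst-stained nuclei in the wound imaged; cytochalasin D as reference.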

Experiment [12] can be described thus: VALA_TUBHUV_Agonist_TubuleLength: VALA Sciences human Umbilical Vein Endothelial Tubule Formation (TUBHUV) Agonism Assay (AID 2284337). In outline:
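HUVEC co-cultured with fibroblasts (1:3) 3 days in 10 ng/ml VEGF, then 3 days with compound plus VEGF; 0.1 % DMSO neutral control. Fixed, nuclear and CD31 stained; tubule length by fluorescence imaging.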

Experiment [13] in a line: VALA_TUBIPS_Agonist_CellCount: Viability Assessment in the VALA Sciences human iPS-derived Endothelial Tubule Formation (TUBIPS) Agonism Assay (AID 2284338).
Experiment [14] deals with Brachyury (BRA) Protein Expression, Deisenroth Lab, TBXT (gene 6862). Put plainly: CCTE_Deisenroth_DEVTOX-GLR_legacy_Bra: (Legacy) CCTE's DevTox GLR-Endo Assay Evaluation of Brachyury (BRA) Protein Expression, Deisenroth Lab (AID 2284329; active means hit-call score of the fitted dose curve at least 0.9, where 1 is the maximum; inactive means score below 0.9). The method, boiled down:
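Human pluripotent RUES2-GLR line was exposed twice during 48 h differentiation to a 10-point series, 1 nM - 200 uM. Fraction of Bra-positive cells was scored by imaging against pluripotent baseline and fitted after 0.2% DMSO subtraction.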

Experiment [15] can be described thus: CCTE_Deisenroth_DEVTOX-GLR_legacy_CellCount: (Legacy) Viability Assessment in CCTE's DevTox GLR-Endo Assay, Deisenroth Lab (AID 2284331; active means hit-call score of the fitted dose curve at least 0.9, where 1 is the maximum; inactive means score below 0.9). To be noted: actives raise or lower the signal. In outline: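 Nuclei count by fluorescence high-content imaging (5 fields/well) after 48 h differentiation of RUES2-GLR cells. Two exposures, 24 h apart; 1 nM - 200 uM series; n=4. Bidirectional fit vs DMSO.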

For experiment [16], the system named is SRY-box transcription factor 17 (SOX17) Protein Expression, Deisenroth Lab, SOX17 (gene 64321). In words: CCTE_Deisenroth_DEVTOX-GLR_legacy_Sox17: (Legacy) CCTE's DevTox GLR-Endo Assay Evaluation of SRY-box transcription factor 17 (SOX17) Protein Expression, Deisenroth Lab (AID 2284341; active means hit-call score of the fitted dose curve at least 0.9, where 1 is the maximum; inactive means score below 0.9). To be noted: actives raise or lower the signal. The method, boiled down:
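RUES2-GLR human pluripotent cells, seeded 24 h, then differentiated 48 h in defined media with two chemical exposures 24 h apart (1 nM - 200 uM, 10 points). Sox17+ fraction from high-content fluorescence imaging; bidirectional fit versus 0.2% DMSO.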

Results filed as inconclusive are left out. Active and inactive are the calls of the source. How the source made its calls, unless noted: active means hit-call score of the fitted dose curve at least 0.9, where 1 is the maximum; inconclusive means response in the unintended direction; inactive means score below 0.9.

With `CCCCC(CC)COC(=O)c1ccccc1C(=O)OCC(CC)CCCC` (stereo not given), the half-maximal activity concentration (AC50) in experiment [1] was 36.1 µM (active); in experiment [4], 18.8 µM (active); in experiment [5], 30.4 µM (active). Besides, the outcome in [2] and in experiment [3] was inactive.

`OC(c1ccc(Cl)cc1)(c1cncnc1)c1ccccc1Cl` (stereo not given): the result in the experiment on IYD (gene 389434) was inactive.

`COc1ccc(C(c2ccc(OC)cc2)C(Cl)(Cl)Cl)cc1`: the compound was called inactive (in [6]; in experiment [7]; in the experiment on SRD5A2 (gene 6716)).

Regarding `N#Cc1nn(-c2c(Cl)cc(C(F)(F)F)cc2Cl)c(N)c1S(=O)C(F)(F)F` (stereo not given), the call in [8], in experiment [9], in [1], in experiment [10], in experiment [3] and in experiment [11] was inactive. Moreover, the compound was classed as inactive in experiment [12], in experiment [13], in experiment [4] and in experiment [5].

`CCCCNC(=O)OCC#CI`: the AC50 (in experiment [6]; in experiment [7]; with SRD5A2 (gene 6716)) was 50 µM (active) in each case. The outcome in experiment [2] was inactive.

Consider `CCCCNC(=O)n1c(NC(=O)OC)nc2ccccc21`, for which the outcome in [1], in experiment [4] and in experiment [5] was inactive.

On to `COC(=O)N(OC)c1ccccc1COc1ccn(-c2ccc(Cl)cc2)n1`, for which the AC50 was 2.57 µM (active) in [1], 34.1 µM (active) in the experiment with SRD5A2 (gene 6716), 12.7 µM (active) in [4] and 3.35 µM (active) in experiment [5]. The outcome in experiment [6], in experiment [7] and in experiment [3] was inactive.

Turning to `COC(=O)c1ccccc1C(=O)OC`, the compound was classed as inactive in [14], in [15] and in [16].

Take `CO/C=C(/C(=O)OC)c1ccccc1Oc1cc(Oc2ccccc2C#N)ncn1`: the AC50 in [1] was 18.9 µM (active); in [4], 66 µM (active); in [5], 21.5 µM (active). In experiment [3], the compound was called inactive.

On to `CNC(=O)ON=CC(C)(C)SC`, for which the outcome in experiment [2] and in experiment [3] was inactive.

Regarding `C=CCC1=C(C)[C@@H](OC(=O)[C@@H]2[C@@H](C=C(C)C)C2(C)C)CC1=O`, the AC50 in [1] is 5.87 µM (active). The call in experiment [4] and in experiment [5] was inactive.

For `COP(=S)(OC)Oc1nc(Cl)c(Cl)cc1Cl`, the concentration at half-maximal activity (AC50) is 23.9 µM (active) in experiment [1], 23.1 µM (active) in experiment [4] and 27.8 µM (active) in experiment [5]. Moreover, the compound was called inactive in [3].

With `N#Cc1cc(Br)c(O)c(Br)c1`, the compound was called inactive in the experiment on IYD (gene 389434).

The values are drawn from PubChem BioAssay (EPA / NIEHS).
